Compound activity as filed in PubChem BioAssay.
Shown are actives, neighbours in structure and some others; about 13% of the full set was active somewhere.
UCHL1 block: blocks human UCHL1 ubiquitin-rhodamine cleavage; P09936; purified UCHL1, Ub-rhodamine cleavage fluorescence; inhibition, % at 20 µM; 47,000 compounds, 0.2% hits; AID 1645859
Target sequence (P09936 whole entry, looked up): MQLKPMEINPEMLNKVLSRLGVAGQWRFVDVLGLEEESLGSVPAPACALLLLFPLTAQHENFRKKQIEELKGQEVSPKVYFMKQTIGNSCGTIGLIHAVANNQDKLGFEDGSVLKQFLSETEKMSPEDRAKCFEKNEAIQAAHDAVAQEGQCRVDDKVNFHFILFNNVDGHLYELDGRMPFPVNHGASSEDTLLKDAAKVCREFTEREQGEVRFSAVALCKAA
USP7 block: blocks human USP7 ubiquitin-rhodamine cleavage. purified USP7, Ub-rhodamine cleavage fluorescence. 47,000 compounds, 0.3% hits. inhibition, % at 20 µM. AID 1645854
USP10 block: inhibitors of human USP10 deubiquitinase | Q14694 | purified USP10, Ub-rhodamine fluorescence, 60 min | inhibition, % at 20 µM | 47,000 compounds, 1.1% hits
USP17 inh: inhibitors of human USP17 deubiquitinase | A8MUK1 | purified USP17, Ub-rhodamine cleavage fluorescence, 3 h | inhibition, % at 50 µM | 47,000 compounds, 6.5% hits
USP30 block: blocks human USP30 ubiquitin-rhodamine cleavage; 47,000 compounds, 5.3% hits; Q70CQ3; purified USP30, Ub-rhodamine cleavage fluorescence; inhibition, % at 25 µM
USP8 block: blocks human USP8 ubiquitin-rhodamine cleavage; P40818; purified USP8, Ub-rhodamine cleavage fluorescence, 30 min; inhibition, % at 20 µM; 47,000 compounds, 4.2% hits; AID 1645853
The depositor's hits bear a star; i = inactive; . = no result given. Rule as the data show it: active = inhibition above about 30%; inactive = the rest.

SMILES	UCHL1 block	USP7 block	USP10 block	USP17 inh	USP30 block	USP8 block
COc1cc2c(c(OC)c1OC)-c1ccc(N3CCN(Cc4ccc5c(c4)OCO5)CC3)c(=O)cc1[C@@H](NC(C)=O)CC2	2	2	-9	0	-19	45*
Cc1ccc2c(c1)N(C(=O)Cn1cc(S(=O)(=O)N3CCOCC3)ccc1=O)CCO2	-1	0	-1	6	14	3
CC(C(=O)Nc1ccc(F)c(F)c1)N(c1ccc(Oc2ccccc2)cc1)S(C)(=O)=O (configuration not stated)	5	7	6	12	11	24
O=C(CSc1cn(Cc2ccccc2)c2ccccc12)Nc1ccc2c(c1)OCCO2	7	0	12	.	48*	23
Cc1nc(-c2ccccc2)n(Cc2ccc(F)cc2)c(=O)c1CCO	13	-167	10	.	-7	-4
O=C1N[C@@H]2CCN(C(=O)c3cncc(O)c3)C[C@@H]2C/C=C/CCOc2ccccc21	1	0	-1	-6	-18	-13
Cc1ccccc1NC(=O)CC(c1ccco1)n1cccc1 (configuration not stated)	-2	-1	-4	-1	-28	8
O=C(Nc1cccc(-c2nc(-c3ccc(=O)[nH]c3)no2)c1)c1ccco1	1	-4	-9	2	-197	63*
O=C(NC1CCCCC1)C(c1ccc(F)cc1)N(C(=O)CN1C(=O)c2ccccc2S1(=O)=O)c1ccccc1 (configuration not stated)	3	14	16	20	31*	13
COc1cc(CN(C(=O)c2oc3cc(C)ccc3c2C)c2ccccn2)cc(OC)c1OC	9	12	10	17	-10	32*
O=C(NC1CCCCC1)C(c1ccc(F)cc1)N(C(=O)C1COc2ccccc2O1)c1ccc2c(c1)OCO2 (configuration not stated)	-1	0	14	-8	-31	41*
CCN1CCCC2(Cc3ccccc3CN(S(C)(=O)=O)C2)C1 (configuration not stated)	-29	-21	-3	-39	-172	-34
O=C(Nc1nc(-c2ccccc2)ns1)c1ccc2ncsc2c1	2	13	36*	41*	12	17
COc1ccc(C(C(=O)NCc2ccccc2)N(C(=O)CCN2CCc3ccccc32)c2ccc3c(c2)OCO3)cc1 (configuration not stated)	2	5	0	-10	-91	23
COc1ccc(CCNc2nc(-c3ccccc3)cc(-c3ccccc3)c2C#N)cc1OC	2	3	7	37*	26	3
C[C@H]1C(=O)N(C)[C@@H]2CCN(S(=O)(=O)c3cccc(Cl)c3)[C@@H]2C(=O)N1C	2	4	4	11	22	19
Cc1cc(F)ccc1NC(=O)Cn1c(C)cc(C)c1-c1nc(C2CC2)no1	-2	-43	5	48*	-7	0
O=C(O)Cn1nnc(N2CCCC2)n1	-3	1	3	4	-4	7
CCOc1cc(C2C3=C(CC(C)(C)CC3=O)Nc3onc(C)c32)ccc1O (configuration not stated)	2	-2	1	51*	45*	15
O=C(c1cc2cn(C3CC3)cc2s1)N1CCCN(c2ncccn2)CC1	-6	-14	-4	28	-78	83*
CCc1ccc(NC(=O)Cc2nnc3cc(-c4nc(C)no4)ccn23)cc1	1	44*	56*	55*	22	84*
COc1ccc(CC(NC(C)=O)C(=O)NC2CCN(c3nc(OC)nc(OC)n3)CC2)cc1 (configuration not stated)	2	4	0	17	32*	7
COc1cc(NC(=O)CSc2nc3ncccc3o2)ccc1Cl	7	-4	-4	47*	-82	85*
O=C1CC(C(=O)Nc2ccccc2F)n2nc(-c3ccccc3)cc2N1 (configuration not stated)	2	6	16	78*	15	39*
COc1ccc(CNC(=O)[C@H](CCSC)NC(=O)N2CCn3c2nc2ccccc23)cc1	1	-8	1	9	44*	3
SMILES	UCHL1 block	USP7 block	USP10 block	USP17 inh	USP30 block	USP8 block
Cc1cc(C(=O)N2CCC3(CC2)CC[C@@]2(C(=O)NCC(C)C)CN(C)C[C@@H]32)no1	0	4	2	-21	3	-45
CCCCn1c(C2CC(=O)N(Cc3ccccc3)C2)nc2ccccc21 (configuration not stated)	1	-11	-1	0	1	10
COc1cc2[nH]c(=O)n(CCCC(=O)N3CCC(C(N)=O)(N4CCCCC4)CC3)c(=O)c2cc1OC	2	4	1	-1	13	9
CCCN1CCN(c2ccc(C(=O)O)cc2NS(=O)(=O)c2ccccc2)CC1	-1	-23	0	0	-13	74*
CCOc1ccc2nc(-n3nc(C)c4c3NC(=O)CC4c3cc(C)sc3C)sc2c1 (configuration not stated)	-1	-12	4	2	36*	4
Cc1cc2nccc(C3CCN(C(=O)COc4cccnc4)CC3)n2n1	-34	-99	-12	8	-270	49*
COc1cccc(C(=O)Nc2ccc(-n3c(C)nc4ncccc4c3=O)cc2)c1	-2	1	1	-7	1	-46
O=C(NCc1ccccc1Cl)C1CCCN(c2nc3ccsc3c(=O)s2)C1 (configuration not stated)	-2	4	20	55*	-36	0
CCCCCCCCCC(CCCCCCCCCC(=O)O)O[C@H]1O[C@@H](COC(C)=O)[C@H](O)[C@@H](OC(=O)CC(=O)O)[C@H]1O (some centres not stated)	2	-43	41*	33*	47*	7
COc1ccc(S(=O)(=O)Nc2ccc3c(c2)CCN3C(=O)C2CC2)cc1OC	-3	-7	-8	5	-12	12
COc1ccccc1NS(=O)(=O)c1c(C(C)C)nc2sc(C)cn12	0	-2	0	-4	2	-6
O=C(c1ccco1)N1CCN(C(=O)c2cc3c(s2)CN(C2CC2)C3)CC1	3	-20	-1	5	-82	1
COc1ccc(OC)c(NC(=O)[C@H]2C[C@H](C(C)C)N[C@]23C(=O)Nc2ccc(C)cc23)c1	1	-1	-2	0	10	-18
COc1ccc(OC)c(S(=O)(=O)N2CCN(Cc3nnnn3-c3ccccc3)CC2)c1	2	-2	-3	7	18	0
Cc1onc(C(=O)NCc2ccc3c(c2)OCO3)c1CN1CCOCC1	-1	1	-1	-6	-9	4
NS(=O)(=O)c1cccc(NS(=O)(=O)c2ccc(/C=C/C(=O)OCC(=O)c3ccc(Br)cc3)cc2)c1	5	14	41*	15	18	6
